Reference: PubChem BioAssay AID1347416 (National Center for Advancing Translational Sciences (NCATS), 2020)
In all, about 4,100 compounds went through this assay and about 1,600 (39%) were called active. Roughly 25% stayed inconclusive and do not appear here. Calls follow the shape of the dose curve; as a rule, active = well fitted inhibition curve with a large enough effect; inconclusive = small, poorly fitted or top-dose-only effect; inactive = no such curve, though single readings can be large or run the other way. Some of the results follow.
% is scaled to controls: 0 for no effect and ±100 for the full control effect; potency is read from the fitted curve at half-maximal effect.

Experiment: qHTS Validation assay for Inhibitors of Plasmodium falciparum Dd2 growth in vitro; also: nearly all actives have a fitted effect of over 70% in size
Conditions: P. falciparum Dd2 in RBCs, SYBR Green growth, 72 h; series mostly up to 28.7 µM; activity change, negative = inhibition: at the top concentration
Summary of the method: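 P. falciparum Dd2-infected red blood cells (2.5% hematocrit, 0.3% parasitemia) grown 72 h at 37 °C under 5% O2 with compounds in a titration, 29 uM to 0.5 nM final. Growth read as SYBR Green-1 fluorescence after ~16 h lysis; artesunate 300 nM as positive control.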
In the case of `CCN(CC)CCOC(=O)c1ccc(NC(=O)c2cc3c(=O)n(CC)c4ccccc4c3s2)cc1`, the Potency is reported as 2660 nM (active).
With `CC1=C(C(=O)Nc2ccc(C)cc2C)C(c2cc(Br)ccc2F)n2ncc(C(=O)Nc3ccc(C)cc3)c2N1` (stereo not given) the Potency was 1500 nM (active).
For `O=C(NCCN1CCCC1)C1CN(S(=O)(=O)c2cccs2)CC12CCCCC2` (stereo not given), the Potency was 13300 nM (active).
In the case of `CCN(CC)C(=O)[C@@H](C)C1CC[C@@]2(C)CC[C@H](NC(=O)COc3ccccc3)[C@@H](C)[C@@H]2[C@H]1O` (stereo not given in full), the “activity change, negative = inhibition” value is reported as 1.65% (inactive).
For `Cc1nc2ccc(C(=O)NCc3cc4n(n3)CCN(C(=O)N(C)C)C4)cc2o1`, the “activity change, negative = inhibition” value was 52.8% (inactive).
For `COc1ccc(NC(=O)c2nnn(Cc3ccccc3C)c2N)c(OC)c1`, the “activity change, negative = inhibition” value was 11.2% (inactive).
For `Cn1c(=S)[nH]c2sc3c(c2c1=O)CCC(C(C)(C)C)C3` (stereo not given), the Potency was 5310 nM (active).
With `CCOC(=O)c1cccc(NC(=O)C2=C(C)C(=O)OC23CCCCC3)c1` the “activity change, negative = inhibition” value was 1.2% (inactive).
With `CN(C)c1cc[n+](CC(=O)c2ccc(Br)cc2)cc1` the Potency was 7500 nM (active).
With `COc1cc(C(=O)NC2CCN(c3cc(-c4ccccc4)[nH]n3)CC2)cc(OC)c1OC` the Potency was 5960 nM (active).
With `CC1(C)C(=O)N(CC2CCOCC2)[C@H]2CN(Cc3ccccc3O)C[C@H]2[S+]1(=O)[O-]` the “activity change, negative = inhibition” value was 16.8% [at 43.1 µM] (inactive).
For `COc1ccc(-c2nc3ccccc3o2)cc1NC(=O)COc1c(C)cc(Cl)cc1Cl`, the “activity change, negative = inhibition” value was 13.1% (inactive).
For `COc1ccc(NC(=O)c2c(C)oc3ccc(O)c(CN4CCN(Cc5ccccc5)CC4)c23)cc1`, the Potency was 2660 nM (active).
In the case of `COCC(=O)NC1CCC12CCN(C(=O)c1ccc(C)nc1)CC2` (stereo not given), the “activity change, negative = inhibition” value is reported as 23.4% (inactive).
For `O=C(NCc1ccc2c(c1)OCO2)c1cnc2c(c1)N([S+](=O)([O-])c1cccnc1)CCC2`, the “activity change, negative = inhibition” value was 1.02% (inactive).
In the case of `COc1ccc(-c2nc3scc(CCNC(=O)c4cccc(Br)c4)n3n2)cc1`, the “activity change, negative = inhibition” value is reported as 24.6% (inactive).
In the case of `COc1ccc(-c2nc3ccccc3s2)cc1NC(=O)c1cc2ccccc2o1`, the “activity change, negative = inhibition” value is reported as -22% (inactive).
With `O=C1CCN(S(=O)(=O)c2ccccc2)CCCC(C(=O)NCCc2cccnc2)CCN1` (stereo not given) the “activity change, negative = inhibition” value was 5.17% (inactive).
For `Cc1oc2ccc(O)c(CN3CCCCCC3)c2c1C(=O)Nc1cccc(Cl)c1C`, the Potency was 842 nM (active).
With `O=C(O)Cn1c(-c2ccccn2)nc2ccccc21` the “activity change, negative = inhibition” value was 41% (inactive).
In the case of `CCOC(=O)c1cc(Sc2ccccc2N)cc(C(=O)OCC)n1`, the “activity change, negative = inhibition” value is reported as -6.23% (inactive).
With `O=C(Nc1cccc(Oc2ccc(C(=O)O)c(C(=O)O)c2)c1)c1ccc(-c2ccccc2)cc1` the “activity change, negative = inhibition” value was 11.3% (inactive).
With `CC(=O)NCCc1ncc(C)n1C1CCC1` the “activity change, negative = inhibition” value was -8.89% (inactive).
With `CC1=C(C(=O)Nc2ccccc2)C(c2cc(Br)ccc2F)n2ncc(C(=O)Nc3ccccc3)c2N1` (stereo not given) the Potency was 1680 nM (active).
In the case of `Cc1oc2ccc(O)c(CN3CCN(Cc4ccccc4)CC3)c2c1C(=O)Nc1cccc(Cl)c1C`, the Potency is reported as 596 nM (active).
For `Cc1cccc(OCC2(CNCc3cccnc3)C[C@@H](O)[C@@H](O)C2)n1` (stereo not given in full), the “activity change, negative = inhibition” value was 26.5% (inactive).
With `Cc1cccc(C(=O)NCc2nnc3c(-c4nc(C(C)C)no4)cccn23)c1` the “activity change, negative = inhibition” value was -3.28% (inactive).
For `COc1ccc(NC(=O)c2ccc3c(c2)N(C)C2CCCCN2C3=O)cc1` (stereo not given), the “activity change, negative = inhibition” value was 11.3% (inactive).
In the case of `CC(NC(=O)Cn1c(-c2cccs2)cc2cc(F)ccc21)c1ccccc1` (stereo not given), the Potency is reported as 2660 nM (active).
In the case of `Cc1cc(Nc2nc3ccccc3nc2Cl)n(-c2ccccc2C)n1`, the Potency is reported as 842 nM (active).
For `c1ccc2c(NCCc3c[nH]c4ccccc34)c3ccccc3nc2c1`, the Potency was 1880 nM (active).
With `CC1CCCN(Cc2c(O)ccc3c(=O)c(-c4ccc(Cl)cc4)coc23)C1` (stereo not given) the Potency was 1880 nM (active).
For `Cc1ccc(OCc2nc(C3CN(C(=O)c4ccc5nc[nH]c5c4)C3)no2)cc1`, the “activity change, negative = inhibition” value was -23.1% (inactive).
In the case of `CC1CCN(Cc2c(O)ccc3c(=O)c(Oc4ccccc4Cl)c(C(F)(F)F)oc23)CC1`, the Potency is reported as 1330 nM (active).
With `Cc1cccc(NC(=O)Cn2nc3n(c2=O)CCCC3)c1C` the “activity change, negative = inhibition” value was 14.3% (inactive).
In the case of `COc1ccc2nc(N(Cc3cccnc3)C(=O)CCc3ccccc3)sc2c1`, the Potency is reported as 6680 nM (active).
In the case of `Cc1cccc(CCNC(=O)CCS(=O)(=O)c2cc3c(cc2Cl)NC(=O)CO3)c1`, the “activity change, negative = inhibition” value is reported as 22.2% (inactive).
For `CC1CCCN(Cc2c(O)ccc3c(=O)c(Oc4ccccc4Cl)c(C(F)(F)F)oc23)C1` (stereo not given), the Potency was 2110 nM (active).
For `CN(C)CCCNc1c2ccccc2nc2ccccc12`, the Potency was 4220 nM (active).
In the case of `FC(F)(F)c1cnc(N2CCCN(C(=S)Nc3ccccc3)CC2)c(Cl)c1`, the Potency is reported as 4730 nM (active).
In the case of `O=C(NCc1ccco1)C1CN(S(=O)(=O)c2ccccc2)CC12CCCCC2` (stereo not given), the “activity change, negative = inhibition” value is reported as 4.27% (inactive).
In the case of `Cc1oc2c(CN3CCCCC3)c(O)ccc2c(=O)c1-c1ccc(Cl)cc1`, the Potency is reported as 5310 nM (active).
For `COc1ccccc1-c1nnc2n1C(C(=O)NCCc1ccc(Cl)cc1)CC2` (stereo not given), the Potency was 3350 nM (active).
With `Cc1ccc(-c2[nH]n3c(=O)c4c(nc3c2C)CCCC4)cc1` the Potency was 2990 nM (active).
In the case of `COc1ccc(CCNC(=O)Cn2c(-c3cccs3)cc3cc(F)ccc32)cc1OC`, the Potency is reported as 4730 nM (active).
In the case of `CCc1cc2c(=O)c(-c3cnn(-c4ccccc4)c3)c(C)oc2c(CN2CCCCC2)c1O`, the Potency is reported as 1330 nM (active).
In the case of `CC(=O)Nc1cc[n+](C(C)C(=O)c2ccc(Br)cc2)cc1` (stereo not given), the “activity change, negative = inhibition” value is reported as -23.1% (inactive).
With `CCCCNC(=O)c1onc(CSc2nc3ccccc3[nH]2)c1C(=O)NCCCC` the Potency was 5310 nM (active).
For `COc1cccc(NC(=O)CSc2nc3cc(OC)c(OC)cc3c3nc(-c4ccccc4)nn23)c1`, the “activity change, negative = inhibition” value was 42.6% (inactive).
For `Cc1ccc(C(=O)N2CCc3nc4cc(-c5ccccc5)[nH]n4c(=O)c3C2)cn1`, the “activity change, negative = inhibition” value was -4.34% (inactive).
For `O=c1c(-c2ccc(Br)cc2)coc2c(CN3CCCCC3)c(O)ccc12`, the Potency was 2110 nM (active).
With `CC1CCCN(Cc2c(O)ccc3c(=O)c(-c4ccccc4Cl)c(C(F)(F)F)oc23)C1` (stereo not given) the Potency was 842 nM (active).
For `CCN1CCN(Cc2c(O)ccc3c(=O)c(Oc4ccccc4Cl)c(C(F)(F)F)oc23)CC1`, the Potency was 596 nM (active).
With `COc1ccccc1Oc1ncccc1CNCc1c(F)cccc1Cl` the “activity change, negative = inhibition” value was -18.1% (inactive).
For `CCN(CC)c1ccc(C(=O)N2CCCC(n3cc(-c4noc(C)n4)nn3)C2)cc1` (stereo not given), the “activity change, negative = inhibition” value was -5.7% (inactive).
For `c1cnc(N2CCOCC2)c(OC2CCNC2)n1` (stereo not given), the Potency was 7500 nM (active).
In the case of `CC1CCCN(Cc2c(O)ccc3c(=O)c(-c4ccc(Cl)cc4)c(C(F)(F)F)oc23)C1` (stereo not given), the Potency is reported as 842 nM (active).
With `CC(C)CNc1nnnc2c1sc1nc(N3CCOCC3)c3c(c12)CCCC3` the Potency was 15000 nM (active).
With `COc1ccc(N2Cc3c(ncnc3N3CCN(Cc4ccccc4)CC3)N(C)CC2=O)cc1` the “activity change, negative = inhibition” value was 1.48% (inactive).
With `CC(C)CNC(=O)c1nc(-c2ccc(Cl)cc2)c2cnccn12` the Potency was 8630 nM (active).
